Compounds without any hit were thinned out: in the full panel of roughly 83,000, 20% have a hit.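 Growth was measured after 48 h exposure to one concentration of compound in 96-well plates. Values under 10 count as active.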 Unmarked numbers belong to inactive results. The source made the active and inactive calls.

Test systems include NCI-H23 lung; NCI-H226 lung; NCI-H322M lung; HOP-62 NSCLC; NCI-H460 lung; HOP-92 NSCLC; NCI-H522 lung; A549/ATCC NSCLC; 786-0 renal; COLO 205 colon; DU-145 prostate; K-562 leukemia; MALME-3M melanoma; MDA-MB-231 breast; RXF 393 renal; SF-268 CNS; SF-295 CNS; SF-539 CNS; UACC-257 melanoma; M14 melanoma.
Holding throughout (assay): NCI-60 one-dose screen, 48 h (100 = growth as untreated, 0 = no growth, -100 = all killed)
Settings in all cases: 10 µM unless noted

Take `Cc1ccc(-c2nc(C#N)c(S(=O)(=O)n3nc(C)cc3N)o2)cc1`: the growth with NCI-H23 lung was 90.7%; in the test on NCI-H226 lung it was 94.1%; in the test with NCI-H322M lung, 91%; in the test with HOP-62 NSCLC, 103%; in the test with NCI-H460 lung, 99.7%; in the test with HOP-92 NSCLC, 72.8%. The growth in the test on NCI-H522 lung is -15.8% (active); in the test with A549/ATCC NSCLC, 99.4%; in the test on 786-0 renal it was 78%; in the test with COLO 205 colon, -32.3% (active); with DU-145 prostate, 108%; with K-562 leukemia, -17.2% (active). In addition, the growth with MALME-3M melanoma is -63.3% (active); in the test on MDA-MB-231 breast, 88.3%; with RXF 393 renal, 76.8%; in the test with SF-268 CNS, 93.5%; with SF-295 CNS, 109%; with SF-539 CNS, 96.7%. Further, the growth with UACC-257 melanoma was 95.1%; in the test on M14 melanoma it was 48.8%.
In the case of `Cc1oc2ccc(O)c(CN3CCCCCC3)c2c1C(=O)Nc1ccc(C(F)(F)F)cc1`, the growth with NCI-H23 lung was 69.9%; in the test on NCI-H226 lung it was 72.4%; in the test on NCI-H322M lung it was 69.3%; in the test with HOP-62 NSCLC, 70.4%; in the test on NCI-H460 lung, 51.5%; in the test on HOP-92 NSCLC, 34.9%. Moreover, the growth is 72.5% with NCI-H522 lung; 61.2% with A549/ATCC NSCLC; 49.5% with 786-0 renal; 48.7% in the test with COLO 205 colon; 64.8% with DU-145 prostate; 29.6% in the test with K-562 leukemia. Also, the growth is 49.9% in the test with MALME-3M melanoma; 49% in the test with MDA-MB-231 breast; 50.4% in the test on RXF 393 renal; 75.4% in the test on SF-268 CNS; 48.8% with SF-295 CNS; 61.2% in the test on SF-539 CNS. Also, the results for the growth in the test with UACC-257 melanoma and in the test with M14 melanoma were 82% and 58.1%, respectively.
Take `O=C(NCCN1CCOCC1)c1cncnc1Nc1ccc2c(ccn2Cc2ccccn2)c1`: the growth with NCI-H23 lung was 102%; in the test with NCI-H226 lung, 95.2%; in the test with NCI-H322M lung, 105%; with HOP-62 NSCLC, 102%; in the test on NCI-H460 lung, 103%; in the test with HOP-92 NSCLC, 93.8%. Besides, the growth with NCI-H522 lung was 83.7%; with A549/ATCC NSCLC, 101%; in the test on 786-0 renal, 98.5%; in the test on COLO 205 colon, 95.6%; in the test on DU-145 prostate, 110%; in the test on K-562 leukemia, 116%. The growth was 102% in the test on MALME-3M melanoma; 106% in the test on MDA-MB-231 breast; 134% in the test with RXF 393 renal; 97.3% with SF-268 CNS; 102% in the test on SF-295 CNS; 100% with SF-539 CNS. The figures for the growth in the test with UACC-257 melanoma and in the test on M14 melanoma were 102% and 108%, respectively.
On to `Cn1cc(-c2csc(-c3cn(CCO)c4ccc(F)cc34)n2)c2cccnc21`, for which the growth is 74.1% with NCI-H23 lung; 76% in the test with NCI-H226 lung; 79.1% in the test with NCI-H322M lung; 52.6% in the test on HOP-62 NSCLC; 27% in the test on NCI-H460 lung; 64.8% in the test on HOP-92 NSCLC. Besides, the growth was 10% in the test with NCI-H522 lung; 49.8% in the test on A549/ATCC NSCLC; 73.3% in the test with 786-0 renal; 46% in the test on COLO 205 colon; 95.4% in the test on DU-145 prostate; 18.1% in the test with K-562 leukemia. Also, the growth in the test with MALME-3M melanoma is 72.8%; in the test with MDA-MB-231 breast, 57.9%; in the test on RXF 393 renal, 69.7%; in the test with SF-268 CNS, 77.6%; in the test on SF-295 CNS it was 52.3%; with SF-539 CNS, 69.9%. Moreover, the growth in the test on UACC-257 melanoma is 77.4%; with M14 melanoma, 35.7%.
`O=C(N/N=C/c1ccccc1Cl)c1ccccc1Nc1ccnc(C(F)(F)F)c1`: the growth is 16% in the test with NCI-H23 lung; 3.35% (active) in the test with NCI-H226 lung; 6.53% (active) with NCI-H322M lung; 1.91% (active) in the test on HOP-62 NSCLC; 3.5% (active) in the test on NCI-H460 lung; -17.1% (active) with HOP-92 NSCLC. For the same molecule, the growth with NCI-H522 lung was -20.5% (active); with A549/ATCC NSCLC, 7.28% (active); with 786-0 renal it was -30.4% (active); in the test on COLO 205 colon, -38% (active); with DU-145 prostate, 29.4%; with K-562 leukemia it was 4.98% (active). The growth with MALME-3M melanoma is 5.72% (active); with MDA-MB-231 breast, -17.1% (active); in the test on RXF 393 renal, -13.4% (active); in the test on SF-268 CNS, 14.1%; with SF-295 CNS it was -41.1% (active); in the test on SF-539 CNS it was 4.39% (active). The growth in the test on UACC-257 melanoma was -2.5% (active); in the test on M14 melanoma, 23.1%.
In the case of `Clc1ccc(C2=Nn3c(nnc3-c3cc(Cl)cc(Cl)c3Cl)SC2)cc1`, the growth in the test on NCI-H23 lung is 65.8%; with NCI-H226 lung it was 75.3%; in the test on NCI-H322M lung it was 71.4%; with HOP-62 NSCLC it was 16.2%; in the test with NCI-H460 lung it was 16.4%; with HOP-92 NSCLC it was 55.6%. Also, the growth in the test on NCI-H522 lung was 21.4%; with A549/ATCC NSCLC, 58.2%; with 786-0 renal, 3.83% (active); in the test with COLO 205 colon, 40.5%; with DU-145 prostate, -16.6% (active); in the test on K-562 leukemia it was 12.4%. The growth in the test on MALME-3M melanoma is 44.4%; in the test with MDA-MB-231 breast, 65.3%; in the test on RXF 393 renal it was 66.2%; in the test with SF-268 CNS, 35%; with SF-295 CNS it was 14.8%; with SF-539 CNS it was 72.9%. Besides, the values for the growth in the test with UACC-257 melanoma and in the test with M14 melanoma were 71.5% and 11.7%, respectively.
Take `CCCN1C(=O)N(CCC)C2C1NC(=S)N2/N=C/C=C/c1ccccc1OC` (stereo not given): the growth was 36.4% with NCI-H23 lung; 55.4% in the test on NCI-H226 lung; 44.6% in the test with NCI-H322M lung; 38.7% in the test with HOP-62 NSCLC; 6.85% (active) in the test on NCI-H460 lung; 77.4% in the test on HOP-92 NSCLC. The growth is -11.3% (active) in the test with NCI-H522 lung; 13.1% in the test with A549/ATCC NSCLC; 35.6% in the test with 786-0 renal; 17.6% in the test on COLO 205 colon; 14.2% in the test on DU-145 prostate; 12.6% in the test on K-562 leukemia. The growth is 40.4% in the test on MALME-3M melanoma; 23.9% in the test on MDA-MB-231 breast; -29.8% (active) in the test on RXF 393 renal; 62.9% in the test on SF-268 CNS; 10.9% in the test on SF-295 CNS; -30.6% (active) in the test with SF-539 CNS. Also, the growth is 60.5% in the test on UACC-257 melanoma and -0.388% (active) in the test with M14 melanoma.
As to `Cc1cc(=O)oc2cc(Oc3nc(-c4ccccc4)cn4c(-c5ccccc5)cnc34)ccc12`, the growth with NCI-H23 lung was 62.4%; with NCI-H226 lung, 44.6%; in the test on NCI-H322M lung, 86%; in the test with HOP-62 NSCLC, 68.7%; in the test with NCI-H460 lung, 64%; in the test on HOP-92 NSCLC, 22.4%. Moreover, the growth in the test on NCI-H522 lung was 47.1%; with A549/ATCC NSCLC it was 56.1%; with 786-0 renal, 67.3%; with COLO 205 colon, 70.5%; in the test on DU-145 prostate, 68%; with K-562 leukemia, 61.8%. For the same molecule, the growth was -9.77% (active) in the test on MALME-3M melanoma; 50.4% with MDA-MB-231 breast; 28.3% in the test with RXF 393 renal; 64.4% with SF-268 CNS; 54.2% with SF-295 CNS; 54.6% in the test with SF-539 CNS. The growth with UACC-257 melanoma is 65.7%; in the test on M14 melanoma it was 67.7%.

For the origin of these results see PubChem BioAssay (NCI).
